From PubChem BioAssay (NCATS)
Several values for one entry are separate records, joined by “and”; a condition that tells them apart may be missing. Equal values may be shown once. Results filed as inconclusive are left out. Activity calls are given as the source filed them. Unless noted, calls follow the shape of the dose curve; as a rule, active = well fitted curve in either direction with a large enough effect (not every such curve was filed as active); inconclusive = small, poorly fitted or top-dose-only effect, or another doubt; inactive = flat fitted curve, though single readings scatter.

Columns and labels:
[1] = target: Lysosomal acid glucosylceramidase (Homo sapiens) (UniProt P04062); test: Glucocerebrosidase-p2 (AID 348; in the data active = potency below about 10 µM; also: potency is read from the fitted curve at half-maximal effect); conditions: purified GBA, blue fluorogenic substrate, 40 min
Chain of Lysosomal acid glucosylceramidase (Homo sapiens) (P04062 whole entry, looked up): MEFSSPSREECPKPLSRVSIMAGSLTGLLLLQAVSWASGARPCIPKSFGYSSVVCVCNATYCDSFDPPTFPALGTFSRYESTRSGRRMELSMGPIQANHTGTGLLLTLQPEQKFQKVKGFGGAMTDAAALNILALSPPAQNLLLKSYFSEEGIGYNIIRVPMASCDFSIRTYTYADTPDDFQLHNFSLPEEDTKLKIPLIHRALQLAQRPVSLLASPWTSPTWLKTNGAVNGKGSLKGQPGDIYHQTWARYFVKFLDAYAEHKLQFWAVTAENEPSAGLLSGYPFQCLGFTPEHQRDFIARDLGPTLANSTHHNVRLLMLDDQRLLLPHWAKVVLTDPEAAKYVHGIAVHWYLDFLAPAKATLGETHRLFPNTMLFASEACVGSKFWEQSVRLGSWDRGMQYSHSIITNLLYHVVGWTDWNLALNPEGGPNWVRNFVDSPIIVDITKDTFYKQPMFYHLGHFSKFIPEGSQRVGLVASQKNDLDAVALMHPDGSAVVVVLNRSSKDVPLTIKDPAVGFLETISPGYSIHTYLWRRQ
Summary of the method: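 Compounds titrated from 0.6 nM upwards against 0.2 nM enzyme in pH 5.9 citric acid/KH2PO4, taurocholate, tween-20; blue fluorogenic substrate 80 uM, 40 min room temperature, stopped and read Ex 365/Em 440 for AC50.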

[2] = AP1 Signaling Pathway (AID 357); conditions: ME-180 AP-1-bla reporter, EGF-induced, beta-lactamase ratio, 5 h;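 also: ME-180 reporter cells stimulated with EGF at its EC50 level; % is scaled to controls: 0 for no effect and ±100 for the full control effect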
Summary of the method: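 AP-1-bla ME-180 cells, Opti-MEM + 0.5% dialyzed FBS, plated overnight 37 °C. Cpd titration + EC50 EGF, 5 h 37 °C. CCF4 2.5 h RT; ex 405, em 460/530 ratio → %activity, AC50.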

[3] = target: Cytochrome P450 1A2 (Homo sapiens) (UniProt P05177); test: p450-cyp1a2 (AID 410; calls by dose curve; also: potency is read from the fitted curve at half-maximal effect;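 as to activity change, negative = inhibition: -100% = full effect of reference inhibitor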); conditions: recombinant CYP1A2, luciferin-ME demethylation, luminescence; series mostly up to 25.6 µM
Chain of Cytochrome P450 1A2 (Homo sapiens) (P05177 whole entry, looked up): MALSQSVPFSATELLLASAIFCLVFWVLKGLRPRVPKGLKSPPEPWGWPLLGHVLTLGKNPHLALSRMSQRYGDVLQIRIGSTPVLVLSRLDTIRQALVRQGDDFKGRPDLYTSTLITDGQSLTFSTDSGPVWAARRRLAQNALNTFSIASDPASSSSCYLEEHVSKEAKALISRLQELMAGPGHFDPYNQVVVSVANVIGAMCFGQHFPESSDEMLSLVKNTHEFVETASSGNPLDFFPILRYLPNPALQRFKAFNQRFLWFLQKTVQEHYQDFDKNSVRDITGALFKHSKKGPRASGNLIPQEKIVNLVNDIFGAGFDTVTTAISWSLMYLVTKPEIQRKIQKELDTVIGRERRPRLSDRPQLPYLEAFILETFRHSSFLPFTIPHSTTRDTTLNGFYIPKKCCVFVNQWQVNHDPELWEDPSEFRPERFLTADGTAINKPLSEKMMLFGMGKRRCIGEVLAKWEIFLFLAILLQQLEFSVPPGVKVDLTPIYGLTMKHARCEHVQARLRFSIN
Summary of the method: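 Luminescent readout of luciferin formed from Luciferin-ME by human CYP1A2; data normalized against complete inhibition by 57 uM furafylline. Enzyme 20nM, substrate 100uM at Km, 100mM KPO4 buffer, 60 min reaction at room temperature.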

[4] = Cell Viability - Jurkat (AID 426;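 active = dose-dependent loss of cell ATP signal giving a full or clear fitted curve, ranked by lower potency value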; also: potency is read from the fitted curve at half-maximal effect); conditions: qHTS
Summary of the method: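 qHTS, 1536-well; Jurkat E6-1, 5000 cells/well, complete medium; cpd 40 hr, 37 °C; CellTiter-Glo 20 min RT; luminescence. AC50 by Hill fit.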

[5] = target: Glucocorticoid receptor (Homo sapiens) (UniProt P04150); test: GR-GFP Redistribution (AID 450;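 active = compounds whose dose series gives a full or clear partial fitted curve of increased nuclear translocation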; also: potency is read from the fitted curve at half-maximal effect); conditions: U2OS GR-GFP nuclear translocation, laser cytometry, 2 h
Chain of Glucocorticoid receptor (Homo sapiens) (P04150 whole entry, looked up, the tested form may be a part): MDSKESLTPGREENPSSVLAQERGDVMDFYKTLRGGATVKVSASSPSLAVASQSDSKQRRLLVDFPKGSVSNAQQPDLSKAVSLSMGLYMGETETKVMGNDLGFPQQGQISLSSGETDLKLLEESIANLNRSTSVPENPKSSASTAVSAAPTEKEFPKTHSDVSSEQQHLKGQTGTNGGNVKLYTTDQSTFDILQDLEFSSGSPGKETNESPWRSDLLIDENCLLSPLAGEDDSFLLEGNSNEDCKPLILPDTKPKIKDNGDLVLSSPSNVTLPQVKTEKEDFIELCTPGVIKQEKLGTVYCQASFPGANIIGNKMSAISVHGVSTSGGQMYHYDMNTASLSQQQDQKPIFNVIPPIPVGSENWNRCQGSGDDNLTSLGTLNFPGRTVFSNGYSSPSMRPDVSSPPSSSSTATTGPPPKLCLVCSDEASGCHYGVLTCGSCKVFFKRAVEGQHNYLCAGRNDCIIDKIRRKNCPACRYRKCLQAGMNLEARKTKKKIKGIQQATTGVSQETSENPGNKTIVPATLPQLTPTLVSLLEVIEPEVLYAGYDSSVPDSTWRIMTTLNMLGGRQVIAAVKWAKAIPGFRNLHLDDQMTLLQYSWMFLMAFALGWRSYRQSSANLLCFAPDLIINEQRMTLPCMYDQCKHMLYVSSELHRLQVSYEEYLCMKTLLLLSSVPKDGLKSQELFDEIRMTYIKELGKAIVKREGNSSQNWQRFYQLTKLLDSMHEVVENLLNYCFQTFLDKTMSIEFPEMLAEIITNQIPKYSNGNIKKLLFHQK

[6] = target: Glucocorticoid receptor (Homo sapiens) (UniProt P04150); test: GR-EFC Redistribution (AID 451; calls by dose curve; also: potency is read from the fitted curve at half-maximal effect); conditions: CHO-K1 GR-EFC translocation, beta-gal luminescence, 2 h
Summary of the method: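 CHO-K1 cells stably expressing nuclear-localized β-gal enzyme acceptor and GR fused C-terminally to the enzyme donor fragment; ligand-driven nuclear translocation restores β-gal by complementation. Compounds titrated up to 46 uM final, 2 h at 37 °C; luminescence read.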

[7] = target: Mitogen-activated protein kinase 10 (Mus musculus) (UniProt Q61831); test: JNK3 AlphaScreen Assay (AID 530); conditions: JNK3 lysate, c-Jun phosphorylation; series mostly up to 25.6 µM;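 also: kinase came from lysate of stimulated human HepG2 cells; signal reports phosphorylation of biotinylated GST-cJun 1-79 at Ser73 with 10 µM ATP; % is scaled to controls: 0 for no effect and ±100 for the full control effect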
Summary of the method: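 Inhibitors reduce antibody binding to phosphorylated biotin-cJun, lowering AlphaScreen luminescence. Lysates from HepG2 cells pre-activated by IL-1beta plus TNF-alpha supplied JNK3; compounds were titrated.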

[8] = Cell Viability - N2a (AID 540; active = well fitted curve in the direction sought with a large enough effect; an effect the other way counts as inactive or inconclusive; also: potency is read from the fitted curve at half-maximal effect; nearly all actives have a fitted effect of over 45% in size); conditions: N2a mouse neuroblastoma cell viability; activity change, negative = cytotoxicity: at 92.2 µM (top of the series)
Summary of the method: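 Luminescent ATP signal (CellTiter-Glo, 20 min at room temperature) served as the viability read-out after N2a cells were treated with compounds for 40 hours at 37 °C. Concentration-response data were fitted to the Hill equation for AC50.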

[9] = Cell Viability - NIH 3T3 (AID 541; active = well fitted curve in the direction sought with a large enough effect; an effect the other way counts as inactive or inconclusive; also: potency is read from the fitted curve at half-maximal effect; nearly all actives have a fitted effect of over 25% in size); conditions: NIH 3T3 cell viability, qHTS; activity change, negative = cytotoxicity: at 92.2 µM (top of the series)
Summary of the method: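 Luminescent ATP signal (CellTiter-Glo) served as the viability read-out after NIH 3T3 cells were exposed to compounds over a concentration range for 40 hr at 37 °C. Hill-equation modelling of concentration-response data gave AC50.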

[10] = Cell Viability - HUV-EC-C (AID 542; active = well fitted curve in the direction sought with a large enough effect; an effect the other way counts as inactive or inconclusive; also: potency is read from the fitted curve at half-maximal effect; nearly all actives have a fitted effect of over 35% in size); conditions: HUV-EC-C endothelial cell viability, qHTS; series mostly up to 92.2 µM
Summary of the method: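 qHTS cytotoxicity: HUV-EC-C, 1000 cells/well, 5 hr settle, compound 40 hr 37 °C, CellTiter-Glo, luminescence. AC50 via Hill equation.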

[11] = Cell Viability - H-4-II-E (AID 543; active = well fitted curve in the direction sought with a large enough effect; an effect the other way counts as inactive or inconclusive; also: potency is read from the fitted curve at half-maximal effect; nearly all actives have a fitted effect of over 35% in size); conditions: H-4-II-E rat hepatoma viability; series mostly up to 92.2 µM
Summary of the method: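 Luminescent ATP signal (CellTiter-Glo) served as the viability read-out, with cytotoxicity seen as a concentration-dependent ATP drop. Cells were treated for 40 hours in complete medium. AC50 values derive from Hill-equation modelling.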

[12] = Stat Signaling Pathway (AID 446); conditions: ME-180 SIE beta-lactamase reporter, IL-6 stimulated, 5 h;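 also: ME-180 cervical cancer cells given 40 pM IL-6 alongside compound; SIE-controlled beta-lactamase reporter measured as 460/530 nm FRET emission ratio; % is scaled to controls: 0 for no effect and ±100 for the full control effect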
Summary of the method: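 ME-180 SIE-bla cells; overnight plating; cpd + IL-6 40 pM, 5 h, 37 C; LiveBLAzer 2.5 h RT; 460/530 nm emission ratio. Normalized to 300 pM IL-6 and 125 nM JAK inhibitor controls.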

[13] = NFAT Signaling Pathway (AID 444); conditions: Jurkat NFAT-bla M1, carbachol, beta-lactamase ratio, 5 h;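 also: carbachol stimulus at about its EC50 of 1 µM final; % is scaled to controls: 0 for no effect and ±100 for the full control effect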
Summary of the method: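 Jurkat cells carrying an NFAT-driven β-lactamase reporter and co-transfected muscarinic M1 receptor were treated with compound plus carbachol (1 uM final, an EC50 level) for 5 h at 37 °C. CCF4 loading followed for 1 h at RT; 460/530 nm ratio gave %activity.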

Oc1ccc(Cl)cc1Sc1cc(Cl)ccc1O
inactive: Potency [1] > 11.4 µM | activity change, negative = inhibition ([2]; at 7.69 µM (top of the series)) -7.34% | Potency [5] > 46 µM | Potency [6] > 9.22 µM | outcome [7]
active: Potency [3] 3.98 µM | Potency [4] 56.7 µM | Potency [8] 31.6 µM | Potency [9] 31.6 µM | Potency [10] 31.6 µM | Potency [11] 39.8 µM

CN(C)CC/C=C1\c2ccccc2Sc2ccc(Cl)cc21
active: Potency [3] 1.58 µM and 3.98 µM
inactive: Potency [1] > 11.4 µM | activity change, negative = inhibition ([2]; at 7.69 µM (top of the series)) 20.4% | activity, negative = inhibition ([12]; at 7.69 µM (top of the series)) -3.4% | activity, negative = inhibition ([12]; at 17.2 µM (top of the series)) -6.29% | Potency [5] > 20.6 µM and > 46 µM | Potency [6] > 20.6 µM and > 9.22 µM | outcome [7]

C[C@H](O)C(=O)Nc1c(I)c(C(=O)NC(CO)CO)c(I)c(C(=O)NC(CO)CO)c1I
inactive: activity change, negative = inhibition ([2]; at 17.2 µM (top of the series)) 11.2% | Potency [3] | activity change, negative = inhibition ([13]; at 17.2 µM (top of the series)) 3.52% | activity, negative = inhibition ([12]; at 17.2 µM (top of the series)) -2.21% | Potency [5] > 20.6 µM | Potency [6] > 20.6 µM | outcome [7]

O=C(O)c1cc2cc(Cc3cccnc3)ccc2o1
inactive: activity change, negative = inhibition ([2]; at 38 µM (top of the series)) -4.5% | Potency [3] | activity change, negative = inhibition ([13]; at 38 µM (top of the series)) -0.641% | activity, negative = inhibition ([12]; at 38 µM (top of the series)) 6.34% | Potency [5] > 46 µM | Potency [6] > 46 µM | outcome [7]

CN(C(=O)CN(CCO)CC(=O)N(C)C(C)(C)Cc1ccccc1)C(C)(C)Cc1ccccc1
inactive: activity change, negative = inhibition ([2]; at 17.2 µM (top of the series)) -21.6% | Potency [3] | activity change, negative = inhibition ([13]; at 17.2 µM (top of the series)) -2.45% | activity, negative = inhibition ([12]; at 17.2 µM (top of the series)) 5.14% | Potency [5] > 20.6 µM | Potency [6] > 20.6 µM | outcome [7]

Cc1cc(=O)n(-c2ccccc2)n1C
inactive: activity change, negative = inhibition ([2]; at 17.2 µM (top of the series)) 3.67% | Potency [3] | activity change, negative = inhibition ([13]; at 17.2 µM (top of the series)) -2.45% | activity, negative = inhibition ([12]; at 17.2 µM (top of the series)) 10.3% | outcome [7]

COc1cc(-c2ccc(=O)[nH]n2)ccc1OC(F)F
inactive: activity change, negative = inhibition ([2]; at 17.2 µM (top of the series)) -8.42% | activity change, negative = inhibition ([2]; at 38 µM (top of the series)) 17.6% | activity change, negative = inhibition ([13]; at 17.2 µM (top of the series)) -13.5% | activity change, negative = inhibition ([13]; at 38 µM (top of the series)) -7.13% | activity, negative = inhibition ([12]; at 17.2 µM (top of the series)) 0.425% | activity, negative = inhibition ([12]; at 38 µM (top of the series)) -14.4% | Potency [5] > 46 µM and > 20.6 µM | Potency [6] > 46 µM and > 20.6 µM | outcome [7]
active: Potency [3] 10 µM and 5.01 µM and 2.51 µM
